Test results from PubChem BioAssay.
Active and inactive are the calls of the source.

What was measured:
[1] = tested on: Human papillomavirus type 1a protein E7 (residues 44-93); assay: HPV1a E7 fragment binders on microarrays, primary screen, biochemical, small-molecule microarray, residues 44-93, 635 nm fluorescence (AID 1108); conditions: small-molecule microarray binding, fluorescence 635 nm; higher = more signal;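 note: E7 fragment applied at 1 µg/mL in TBST for 1 h at 4 C; score combines spot fluorescence with its signal to noise ratio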
[2] = modulators of HCV replicon luciferase signal, primary screen, HCV replication inhibitor project, Huh7 cells, luciferase reporter (AID 1109); conditions: 48 h, higher = more signal;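 note: huh7 hepatoma cells harbouring a luciferase neomycin HCV replicon reporter; luciferase luminescence as measure of HCV replicon replication; test concentration not given here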
[3] = target: Left-right determination factor 2 (Homo sapiens) (UniProt O00292); assay: LEFTY2 binders on small-molecule microarrays, primary screen, biochemical, small-molecule microarray, 635 nm fluorescence scan (AID 1110); conditions: LEFTY2 binding, higher = more signal
[4] = target: Calmodulin-1 (Homo sapiens) (UniProt P0DP23); assay: CALM1 binders on microarrays, EGTA buffer, profiling panel, biochemical, small-molecule microarray, Cy5-labelled CALM1 (AID 1111); conditions: Cy5-CALM1 binding fluorescence, higher = more signal;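 note: labelled calmodulin applied in Tris saline Tween buffer holding calcium plus EGTA and DTT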
[5] = target: Calmodulin-1 (Homo sapiens) (UniProt P0DP23); assay: calcium-bound CALM1 binders on microarrays, profiling panel, artefact control for SMM control-protein annotation, biochemical, small-molecule microarray, Cy5-labelled CALM1, plus calcium (AID 1112); conditions: Cy5-CALM1 binding fluorescence, higher = more signal;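 note: score merges spot fluorescence with signal to noise from triplicate slides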
[6] = small-molecule microarray binders of probe aWnt5a, primary screen, biochemical, biotinylated probe, 635/667 nm fluorescence (AID 1113); conditions: higher = more signal;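 note: score merges 667 nm fluorescence intensity with signal-to-noise per printed feature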
[7] = small-molecule microarray binders of probe aShh, primary screen, biochemical, biotinylated probe, 635/667 nm fluorescence (AID 1114); conditions: higher = more signal;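 note: probe is biotin-labelled aShh protein from a stem cell growth factor screen; measures binding of labelled protein to compounds printed on the slide; score merges feature fluorescence at 667 nm with signal-to-noise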
[8] = small-molecule microarray binders of probe aNog, primary screen, biochemical, biotinylated probe, 635/667 nm fluorescence (AID 1115); conditions: higher = more signal;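 note: probe is biotinylated aNog protein used at 0.15 µg/mL for 1 h at 4 C; z-score combines 667 nm fluorescence of each spot with its signal to noise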
[9] = target: Torsin-1A-interacting protein 1 (Homo sapiens) (UniProt Q5JTV8); assay: LAP1 binders from COS7 cell lysate, primary screen, small-molecule microarray, 635/667 nm fluorescence (AID 1116); conditions: COS7-hLAP1 lysate binding, 635 nm fluorescence, higher = more signal
[10] = target: Alpha-bungarotoxin (Bungarus multicinctus) (UniProt P60615); assay: alpha-bungarotoxin binders on microarray, profiling panel, artefact control for SMM control protein annotation, biochemical, small-molecule microarray, Alexa647 label, 635/667 nm fluorescence (AID 1117); conditions: alpha-BTX-A647 binding fluorescence, higher = more signal
Albumin (Bos taurus) = Albumin (Bos taurus) (UniProt P02769); assay: bovine serum albumin binders on microarray, profiling panel, artefact control for SMM control protein annotation, biochemical, small-molecule microarray, Alexa647 label, 635/667 nm fluorescence (AID 1118); conditions: BSA-A647 binding, fluorescence 635 nm, higher = more signal;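 note: score merges 667 nm emission intensity and signal-to-noise per printed compound spot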
[11] = small-molecule microarray binders of probe aXIP, primary screen, biochemical, NeuroSMM set, 635/667 nm fluorescence (AID 1119); conditions: higher = more signal, called active from +8 up or from −8 down;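 note: probe is the protein aXip251-270 applied at 1 µg/mL to compound-printed slides; binding of probe to printed compounds measured as 667 nm fluorescence plus signal to noise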
[12] = small-molecule binders of probe aNOTCH3, primary screen, biochemical, small-molecule microarray, 635/667 nm fluorescence (AID 1120); conditions: higher = more signal;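 note: probe is a biotin-tagged antibody raised against NOTCH3 rather than NOTCH3 protein; score merges spot fluorescence near 667 nm with spot signal to noise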
[13] = small-molecule binders of probe aNOTCH2, primary screen, biochemical, small-molecule microarray, 635/667 nm fluorescence (AID 1121); conditions: higher = more signal;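 note: score merges feature fluorescence read at 667 nm with its signal to noise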
[14] = target: Carbonic anhydrase 2 (Homo sapiens) (UniProt P00918); assay: CAII small-molecule binders, profiling panel, biochemical, small-molecule microarray, Alexa647-labelled CAII (AID 1122); conditions: CAII-A647 binding fluorescence, higher = more signal
[15] = COS7 lysate on small-molecule microarray, probe aHis, 635 nm (AID 1123); conditions: COS7 cell lysate, fluorescence, higher = more signal;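 note: z-score combines 667nm fluorescence intensity with signal-to-noise per printed compound spot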
[16] = compound binding in COS7 lysate, probe aLAP1, primary screen, cell lysate, small-molecule microarray (AID 1124); conditions: probe aLAP1, fluorescence, higher = more signal;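 note: lysate comes from COS7 cells expressing LAP1 and is applied at 0.3 µg/mL; score merges spot fluorescence near 667 nm with signal-to-noise over triplicate slides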
Sam68 (KHDRBS1) = assay: Sam68 small-molecule binders, primary screen, biochemical, small-molecule microarray, 635 nm fluorescence (AID 1125); conditions: small-molecule microarray binding, higher = more signal;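 note: score merges 667 nm channel intensity with signal to noise over triplicate slides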
[17] = tested on: Chordin-like protein 2 (CHRDL2); assay: CHRDL2 small-molecule binders, primary screen, biochemical, small-molecule microarray, 635 nm fluorescence (AID 1126); conditions: small-molecule microarray binding, fluorescence 635 nm; higher = more signal;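 note: printed compound slides probed with Chrdl2 protein at 4 µg/mL for 1 h at 4 C; score merges 667 nm emission intensity with signal to noise over three replicate slides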
[18] = target: Concanavalin-A (Canavalia ensiformis) (UniProt P02866); assay: ConA small-molecule binders, primary screen, artefact control for SMM control protein annotation, biochemical, small-molecule microarray, Alexa647 label, 635 nm (AID 1127); conditions: ConA-A647 binding fluorescence, higher = more signal;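 note: z combines 667 nm emission intensity with signal-to-noise across three replicate slides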
Concanavalin-A (Canavalia ensiformis), sequence (P02866 whole entry, looked up): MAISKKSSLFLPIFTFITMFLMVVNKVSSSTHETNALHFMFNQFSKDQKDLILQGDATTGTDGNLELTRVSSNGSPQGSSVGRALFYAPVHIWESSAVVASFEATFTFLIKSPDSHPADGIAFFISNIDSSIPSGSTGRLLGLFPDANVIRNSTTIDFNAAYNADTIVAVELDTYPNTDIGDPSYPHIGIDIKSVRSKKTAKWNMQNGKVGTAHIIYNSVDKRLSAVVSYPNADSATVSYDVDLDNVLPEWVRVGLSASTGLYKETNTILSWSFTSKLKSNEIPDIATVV

Left-right determination factor 2 (Homo sapiens), sequence (O00292 whole entry, looked up): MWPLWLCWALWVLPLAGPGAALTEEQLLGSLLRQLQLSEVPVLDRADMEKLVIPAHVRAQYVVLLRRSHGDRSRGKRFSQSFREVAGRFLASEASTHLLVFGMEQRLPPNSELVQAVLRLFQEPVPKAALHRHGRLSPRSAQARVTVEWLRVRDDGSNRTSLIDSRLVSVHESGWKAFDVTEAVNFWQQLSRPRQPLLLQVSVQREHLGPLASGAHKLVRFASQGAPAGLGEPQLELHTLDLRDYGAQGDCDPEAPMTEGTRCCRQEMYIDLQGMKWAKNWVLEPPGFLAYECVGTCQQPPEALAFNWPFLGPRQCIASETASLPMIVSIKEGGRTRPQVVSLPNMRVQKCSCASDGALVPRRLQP
Alpha-bungarotoxin (Bungarus multicinctus), sequence (P60615 whole entry, looked up): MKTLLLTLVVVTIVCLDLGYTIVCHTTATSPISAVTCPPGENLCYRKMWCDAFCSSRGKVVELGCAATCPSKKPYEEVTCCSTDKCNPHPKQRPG
Torsin-1A-interacting protein 1 (Homo sapiens), sequence (Q5JTV8 whole entry, looked up): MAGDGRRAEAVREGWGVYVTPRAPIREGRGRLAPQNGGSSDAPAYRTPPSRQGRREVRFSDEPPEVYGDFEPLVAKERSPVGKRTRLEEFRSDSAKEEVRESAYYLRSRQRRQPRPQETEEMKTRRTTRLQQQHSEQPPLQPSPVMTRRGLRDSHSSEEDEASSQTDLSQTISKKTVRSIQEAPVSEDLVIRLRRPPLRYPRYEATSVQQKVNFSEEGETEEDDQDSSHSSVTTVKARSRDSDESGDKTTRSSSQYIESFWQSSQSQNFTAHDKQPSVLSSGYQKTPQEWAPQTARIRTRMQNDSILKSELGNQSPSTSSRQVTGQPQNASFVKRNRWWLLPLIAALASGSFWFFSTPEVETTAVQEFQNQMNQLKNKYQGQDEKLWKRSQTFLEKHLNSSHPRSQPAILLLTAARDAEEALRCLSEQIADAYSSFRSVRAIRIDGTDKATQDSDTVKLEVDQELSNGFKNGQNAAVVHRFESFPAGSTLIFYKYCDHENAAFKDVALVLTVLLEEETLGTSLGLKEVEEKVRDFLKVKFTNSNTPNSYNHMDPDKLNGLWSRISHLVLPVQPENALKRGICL
Albumin (Bos taurus), sequence (P02769 whole entry, looked up): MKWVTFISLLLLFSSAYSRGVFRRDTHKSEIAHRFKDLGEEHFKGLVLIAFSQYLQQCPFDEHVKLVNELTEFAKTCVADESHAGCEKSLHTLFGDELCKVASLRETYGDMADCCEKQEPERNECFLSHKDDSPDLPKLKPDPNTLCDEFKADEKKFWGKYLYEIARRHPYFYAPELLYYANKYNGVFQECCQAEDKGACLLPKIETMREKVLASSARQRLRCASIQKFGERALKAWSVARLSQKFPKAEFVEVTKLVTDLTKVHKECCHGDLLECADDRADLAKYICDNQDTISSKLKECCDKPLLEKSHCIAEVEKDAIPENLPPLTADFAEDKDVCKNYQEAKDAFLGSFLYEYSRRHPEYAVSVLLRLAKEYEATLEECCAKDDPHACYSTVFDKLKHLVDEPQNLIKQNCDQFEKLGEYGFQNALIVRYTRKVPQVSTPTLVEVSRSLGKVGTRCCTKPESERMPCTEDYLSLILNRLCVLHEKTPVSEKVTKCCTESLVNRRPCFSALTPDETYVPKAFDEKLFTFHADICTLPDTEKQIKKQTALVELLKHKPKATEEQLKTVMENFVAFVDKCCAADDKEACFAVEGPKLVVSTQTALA

Structure (SMILES) | composite z-score [1] | z-score [2] | composite z-score [3] | composite z-score [4] | composite z-score [5] | composite z-score [6] | composite z-score [7] | composite z-score [8] | composite z-score [9] | composite z-score [10] | composite z-score (Albumin (Bos taurus)) | composite Z-score [11] | composite z-score [12] | composite z-score [13] | composite z-score [14] | composite z-score [15] | composite z-score [16] | composite z-score (Sam68 (KHDRBS1)) | composite z-score [17] | composite z-score [18]
CCCC=C(CCC)[C@@H](NS(=O)(=O)CC12CCC(CC1=O)C2(C)C)c1ccc(C(=O)OC)cc1 (stereo not given in full) | 1.33 | -0.197 | 0.306 | -0.057 | -0.654 | -0.165 | -0.373 | -0.289 | 0.159 | -0.362 | 0.0225 | 0.234 (inactive) | 0.344 | 0.0727 | -0.0343 | 2.12 | 0.154 | 0.96 | -0.14 | 0.438
CC(=O)NCCCC[C@@H]1NC(=O)[C@@H]2C[C@H](C(=O)NCCCCCN)[C@H](c3ccc(O)cc3)N2C1=O | 1.32 | -0.663 | 1.31 | 0.331 | 0.711 | 0.258 | -0.0794 | -0.158 | 1.31 | 0.766 | 0.0285 | -0.0662 (inactive) | 0.237 | 0.0654 | 0.527 | 1.26 | 1.06 | 1.11 | 0.964 | 0.956
CCOC(=O)C[C@H]1[C@H](OC(=O)c2ccc(C(=O)c3ccccc3)cc2)[C@@H](NC(=O)C2CCCCC2)c2cc(OCCCO)ccc2N1C(=O)c1ccc2ccccc2n1 | 1.3 | 0.0574 | 0.752 | 0.711 | -0.102 | 0.0552 | -0.243 | -0.244 | 0.805 | 0.673 | 0.534 | -0.482 (inactive) | -0.0647 | -0.102 | 0.0738 | 1.05 | -0.0375 | 1.31 | 0.24 | 0.955
NC(=O)NCC#Cc1ccc2c(c1)[C@]1(C(=O)N2)[C@H](c2ccccc2OCCO)N2[C@H](c3ccccc3)[C@H](c3ccccc3)OC(=O)[C@H]2[C@@H]1C(=O)NC[C@H](O)c1ccccc1 | 1.36 | -0.651 | -0.568 | -0.157 | 0.501 | -0.0981 | 0.0141 | -0.213 | 0.395 | 1.1 | 0.63 | -0.17 (inactive) | -0.143 | -0.103 | 0.582 | 1.19 | 0.428 | 0.026 | -0.501 | 0.68
CCCNC(=O)[C@@H]1c2ccccc2C(=O)N(Cc2ccc(OC(F)(F)F)cc2)[C@H]1c1ccc(CO)cc1 | 0.957 | -0.808 | -0.144 | 0.222 | 0.237 | 0.0077 | 0.292 | 0.0303 | 0.448 | 0.102 | 0.27 | -0.123 (inactive) | -0.0288 | -0.0326 | 0.158 | 0.677 | -0.374 | 0.416 | 0.102 | 0.0505
CCCCCN1CC=CC23O[C@@H]4C=CCCOC(=O)C4[C@H]2C(=O)N(CCCCCCO)[C@@H]3C1=O (stereo not given in full) | 0.521 | 0.525 | -0.287 | -0.711 | -0.533 | -0.168 | -0.0769 | -0.316 | 0.564 | -0.675 | -0.587 | 0.976 (inactive) | -0.252 | -0.203 | 0.861 | 2.33 | 0.0488 | 0.0067 | -0.856 | -0.52
CCOC(=O)C[C@H]1[C@H](OC(=O)Cc2ccc3c(c2)OCO3)[C@@H](NC(=O)c2ccc3ccccc3n2)c2cc(OCCCO)ccc2N1C(=O)c1ccccc1 | 0.348 | -1.26 | -0.0499 | 0.179 | -0.564 | -0.0269 | -0.214 | 0.0589 | 0.49 | 0.611 | -0.233 | 0.221 (inactive) | -0.124 | -0.18 | 0.0645 | 0.109 | -0.115 | 0.416 | 0.528 | 0.321
CC1CC/C=C\[C@H]2OC34C=CCN(c5ccc(Cl)cc5)C(=O)[C@H]3N(C(C)CO)C(=O)[C@]4(C)C2C(=O)O1 (stereo not given in full) | -0.815 | -1.16 | -0.707 | 0.253 | -0.141 | -0.124 | -0.289 | -0.0133 | 0.0045 | -0.664 | -1.07 | -0.408 (inactive) | -0.322 | -0.14 | 0.768 | -0.66 | 1.27 | -0.297 | -0.482 | -0.863
C=CC[C@@]1(C(=O)NCCCOC)N=C(c2ccc(OCCCO)cc2)O[C@@H]1c1ccccc1N=[N+]=[N-] | 1.44 | -1.09 | -0.553 | 0.968 | -0.105 | -0.0519 | 0.0639 | 0.291 | 0.905 | 0.767 | 0.896 | -0.349 (inactive) | 0.356 | -0.125 | 0.224 | 1.73 | 0.209 | 1.01 | -0.325 | 0.562
CCOC(=O)C1=C[C@@H](C(C)C)N(S(=O)(=O)c2ccc(C)cc2)[C@H]1c1ccc(C(F)(F)F)cc1 | 1.4 | -0.972 | 0.499 | 1.07 | -0.0824 | -0.0607 | 0.296 | 0.868 | 0.76 | 1.06 | 0.665 | 0.559 (inactive) | 0.256 | -0.0438 | 0.173 | 2.52 | 0.327 | 1.31 | 0.106 | 1.05
COc1cccc(C)c1NC(=O)O[C@H]1[C@H](OC(=O)Nc2ccccc2-c2ccccc2)[C@H](OC(=O)Nc2ccccc2-c2ccccc2)[C@@H](OC)O[C@@H]1CO | 1.41 | -2.36 | 0.679 | 1.72 | 0.11 | 0.0304 | -0.0192 | -0.518 | 1.26 | 0.688 | 0.816 | 0.497 (inactive) | 0.233 | 0.0149 | 0.434 | 0.947 | 0.429 | 1.29 | 0.494 | 1.15
